Bioassay records from PubChem.
BoNT-F LC inh = blocks Botulinum neurotoxin F light chain protease | Multiplex microsphere protease cleavage assay, flow cytometry | inhibition, % at 10 µM | 360,000 compounds, 0.22% hits; in the data active means inhibition above about 35%, passing the limit was not always enough; inconclusive means no clear call, values can overlap the other calls
BoNT-A LC inh2 = blocks Botulinum neurotoxin A light chain protease. 360,000 compounds, 0.17% hits. inhibition, % at 10 µM. multiplex microsphere protease substrate cleavage, flow cytometry
Anthrax LF prot = anthrax lethal factor protease inhibition. inhibition, % at 10 µM. 360,000 compounds, 0.12% hits. P15917. AID 588501. multiplex microsphere protease cleavage assay, LF
Target sequence (P15917 whole entry, looked up): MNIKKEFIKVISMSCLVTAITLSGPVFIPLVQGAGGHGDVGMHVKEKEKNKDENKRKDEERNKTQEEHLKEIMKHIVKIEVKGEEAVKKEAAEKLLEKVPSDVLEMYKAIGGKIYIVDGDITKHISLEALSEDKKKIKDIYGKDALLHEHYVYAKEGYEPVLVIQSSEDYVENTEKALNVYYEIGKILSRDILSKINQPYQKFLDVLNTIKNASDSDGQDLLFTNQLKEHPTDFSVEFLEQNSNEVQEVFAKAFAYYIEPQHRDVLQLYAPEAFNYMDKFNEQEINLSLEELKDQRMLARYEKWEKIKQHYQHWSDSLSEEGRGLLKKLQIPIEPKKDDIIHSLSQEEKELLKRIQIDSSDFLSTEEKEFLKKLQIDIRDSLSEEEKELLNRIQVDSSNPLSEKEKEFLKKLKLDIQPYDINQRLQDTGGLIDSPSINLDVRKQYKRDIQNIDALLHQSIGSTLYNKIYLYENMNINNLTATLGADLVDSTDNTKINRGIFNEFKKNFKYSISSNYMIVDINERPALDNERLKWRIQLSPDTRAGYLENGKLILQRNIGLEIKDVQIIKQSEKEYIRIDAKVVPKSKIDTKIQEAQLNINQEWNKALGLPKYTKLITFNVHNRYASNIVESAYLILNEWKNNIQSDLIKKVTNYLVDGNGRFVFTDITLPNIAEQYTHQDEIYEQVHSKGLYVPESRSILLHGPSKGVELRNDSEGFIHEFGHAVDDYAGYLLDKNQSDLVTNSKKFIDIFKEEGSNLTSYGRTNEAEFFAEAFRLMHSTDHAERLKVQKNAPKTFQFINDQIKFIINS
Vc quorum ag = inducers of Vibrio cholerae quorum light production without autoinducers; 350,000 compounds, 0.16% hits; V. cholerae BH1578 lux reporter, luminescence, 6 h; AID 588436; activation, % at 18.7 µM; in the data active means activation mostly above about 9.7%, no sharp cut-off; inconclusive means no clear call, values can overlap the other calls; inactive means mostly below about 3.7%
Bead autofluor = compound fluorescence in toxin protease inhibitor counterscreen; 360,000 compounds, 3.1% hits; fluorescence intensity (concentration not given with the values); compound autofluorescence counterscreen, microsphere flow cytometry; active compounds read high; AID 624483; in the data active means fluorescence intensity above about 16000; inconclusive means no clear call, values can overlap the other calls
Each line names hits and unclear results; the compound was inactive in the other large screens. Most compounds without a hit are left out; they make up all but 3.5% or so of the library. Unless noted, no stated cut-off is given here; in the data, active means inhibition above about 30%; inconclusive means no clear call, values can overlap the other calls; inactive means below that.

CC1(C)CC(=O)C2=C(C1)N(Cc1ccco1)C(=O)C2(NC(=O)c1cccnc1)C(F)(F)F (stereo unspecified)	BoNT-A LC inh2 inconclusive, Bead autofluor 20736
O=C(Nc1cnn(Cc2ccc(Cl)cc2)c1)c1cnccn1	Bead autofluor 19189
O=C(OCCNC(=O)c1ccc2ccccc2n1)c1ccc(F)cc1	BoNT-A LC inh2 inconclusive, Bead autofluor 16884
Cc1ccc(S(=O)(=O)N(Cc2cccnc2)Cc2cc3ccccc3[nH]c2=O)cc1	none
NC(=O)c1ccc(NC(=O)COC(=O)CNC(=O)c2sc3ccccc3c2Cl)cc1	none
CCCN(C(=O)C1CCN(S(=O)(=O)c2ccc(OC)c(OC)c2)CC1)C1CCS(=O)(=O)C1 (stereo unspecified)	none
COc1ccc(CN/C=C2\CCCCC2=O)cc1	BoNT-A LC inh2 inconclusive, Bead autofluor 22197
Cc1ccc(N=Cc2ccc(O)cc2O)cc1F	BoNT-A LC inh2 inconclusive, Bead autofluor 21566
COc1cc(OC)cc(C(=O)N[C@H](C(=O)NC2=NCCS2)C(C)C)c1	none
Cc1ccc2nc(N3CC(=O)Nc4ccccc43)nc(-c3ccccc3)c2c1	none
CC1=CC(C)(C)N(C(=O)CNC2CCCC2)c2cc(C)ccc21	none
CC1(C)Cc2nc3scc(NC(=O)c4ccccc4)c3cc2CO1	BoNT-F LC inh inconclusive
Cc1ccccc1S(=O)(=O)Cc1ccc(C(=O)NCCCN2CCN(C)CC2)o1	Bead autofluor 22715
COc1ccccc1NC(=O)CS(=O)(=O)c1cn(CC(=O)N2CCCC2)c2ccccc12	none
C[C@H]1CCC[C@H](O)CCCCCc2cc(O)cc(O)c2C(=O)O1	none
Cc1ccc(Nc2nnc(SCC(=O)Nc3ccc(S(=O)(=O)N4CCOCC4)cc3)s2)cc1	Bead autofluor 22187
Cc1cc(/C=C2/SC(=S)N(c3cccc(Cl)c3)C2=O)c(C)n1-c1cccnc1	BoNT-F LC inh 73.6, BoNT-A LC inh2 59.5, Anthrax LF prot 51.3
CCOC(=O)[C@]12CCC=C1N(Cc1cccc3ccccc13)C(=O)[C@H](CC(=O)N1CCCC1)C2	none (no result: Vc quorum ag)
OCCNc1nc(Nc2cccc(O)c2)nc2ccccc12	none
Nc1ccn([C@@H]2O[C@H](C(=O)N[C@H](CO)Cc3ccccc3)[C@@H](O)[C@H]2O)c(=O)n1	none (no result: Vc quorum ag)
COc1cc(C(=O)Oc2ccc3c(c2)OCC3=O)cc(OC)c1OC	BoNT-F LC inh 44
COC(=O)c1ccccc1NC(=O)N1c2ccccc2CC1C (stereo unspecified)	BoNT-A LC inh2 inconclusive, Bead autofluor 20425
Cc1nn(CCc2n[nH]c(=S)n2-c2ccc(F)cc2)c(C)c1[N+](=O)[O-]	none
CN(C)c1nc2c(c(N)nn2-c2ccc(Cl)cc2)c(=O)o1	BoNT-A LC inh2 inconclusive, Bead autofluor 19528
COC(=O)c1cnn(C(=O)c2ccccc2Br)c1N	Bead autofluor 22952
O=C1CC(NCc2ccccc2)C(=O)N1c1ccc(F)cc1 (stereo unspecified)	none
CCOc1ccc2nc(Nc3nc(CSc4nnnn4-c4ccccc4)cc(=O)[nH]3)nc(C)c2c1	BoNT-A LC inh2 inconclusive, Bead autofluor 20506
c1ccc(-c2noc(CC3CCCCC3)n2)cc1	none
Cc1cccc(OC(=O)C2C(c3ccccc3)C(C(=O)O)C2c2ccccc2)c1 (stereo unspecified)	none
COc1ccccc1COC(=O)Nc1c(C)nn(C)c1Cl	BoNT-A LC inh2 inconclusive, Bead autofluor 18871
CCOc1ccc(N(Cc2cc3ccc(C)cc3[nH]c2=O)S(C)(=O)=O)cc1	Bead autofluor 22539
COc1ccccc1NC(=O)CSc1nnc(-c2ccccn2)n1Cc1ccco1	none
O=C(NC1CCCCC1)C(c1cccnc1)N(C(=O)CCl)c1ccc(F)cc1 (stereo unspecified)	none
CCOC(=O)c1c(C)c(C(=O)NCc2cccs2)c(C)n1C	Bead autofluor 17882
O=C(COC(=O)/C=C/c1ccccc1Cl)NC1CCCCCC1	none
O=C(Nc1ccccc1F)c1cc2nc(C(F)F)cc(C(F)F)n2n1	Bead autofluor 21540
COc1ccc(N2CCN(C(=O)C3CCCN3S(=O)(=O)c3cccc4nsnc34)CC2)cc1 (stereo unspecified)	none
O=C(N/N=C/c1ccccc1Cl)c1cccc(F)c1	Bead autofluor 16940
Clc1ccc(Cc2ccc(Cl)nn2)c(Cl)c1	Bead autofluor 23303
O=C(CSc1nnc(-c2ccccn2)n1Cc1ccco1)Nc1ccc2c(c1)OCO2	Bead autofluor 20585
CC(C)(C)c1csc(N(CCC#N)CCC#N)n1	Bead autofluor 16153
CCOC(=O)C(NC(C)=O)(NC(C)C)C(F)(F)F (stereo unspecified)	BoNT-F LC inh inconclusive
COc1cnc(-c2ccccn2)nc1Sc1ccccc1Cl	Bead autofluor 16715
Nc1ccc2oc3ccccc3c2c1	none
Cc1ccn(CCC(=O)N2CCCC(CCC(=O)N3CCN(c4ccccn4)CC3)C2)n1 (stereo unspecified)	none
Cc1ccc(NC(=O)c2ccc(S(=O)(=O)N3CCC(C)CC3)cc2)cc1	Bead autofluor 20894
CC(C)n1nc(C(=O)OCC(=O)c2c[nH]c3ccccc23)c2ccccc2c1=O	none
CC(C)CNC(=O)c1ccccc1NC(=O)CN(c1ccc2c(c1)OCCO2)S(C)(=O)=O	none
C=CCSC1=C(C#N)C(c2ccccc2Cl)CC(=O)N1 (stereo unspecified)	none
COc1cc(NC(=O)C2CC(=O)NC3=C2C(=O)CCC3)c(OC)cc1Cl (stereo unspecified)	Bead autofluor 23479
O=C(NNC(=O)c1ccc(S(=O)(=O)N2CCOCC2)cc1)c1ccccc1	BoNT-F LC inh 45.2
COc1ccccc1C1C(C(N)=O)=C(C)Nc2ncnn21 (stereo unspecified)	Bead autofluor 16247
CC(N=C1NS(=O)(=O)c2ccccc21)C(=O)N1CCc2ccccc2C1 (stereo unspecified)	none
Cc1ccc(S(=O)(=O)Cc2ccc(C(=O)N3CCC4(CC3)OCCO4)o2)cc1	Bead autofluor 20005
CC(C)NC(=O)NC(=O)COC(=O)Cc1ccsc1	none
O=C(CCC(=O)N(CC(=O)NC1CCCC1)C1CCCCC1)Nc1ccccn1	none
Cc1ccccc1S(=O)Cc1ccc(C(=O)N2CCN(C(=O)c3ccco3)CC2)o1 (stereo unspecified)	none
C=CCOc1ccc2nc(NC(=O)OC)[nH]c2c1	Bead autofluor 23127
Cc1cc2ccccc2c(=O)n1CC(=O)NCC(=O)N1CCN(c2cccc(Cl)c2)CC1	BoNT-A LC inh2 inconclusive, Bead autofluor 20243
COC(=O)c1c(NC(=O)Cc2cccs2)sc2c1CCCC2	none
COc1ccc(C)cc1NC(=O)CSc1nnc(-c2ccccn2)n1Cc1ccco1	BoNT-A LC inh2 inconclusive, Bead autofluor 21479
O=C(NCCCO)C(=O)Nc1cc2c3c(c1)CCN3C(=O)CC2	none
CCOc1cc(S(=O)(=O)NC2CCCCC2)ccc1F	Bead autofluor 22695
CCc1ccc(C2=NN(S(C)(=O)=O)C(c3cccs3)C2)cc1 (stereo unspecified)	Bead autofluor 19673
O=C(c1ccc(Cl)cc1)C1CCN(C(=O)N2CCOCC2)CC1	Bead autofluor 19889
